What all share (assay): DAPPL (digital affinity profiling via proximity ligation, sequencing); 10 mM Tris-HCl pH 7.5, 50 mM NaCl, 1 mM DTT, 4% glycerol, room temperature, 30 min; GST-TFs on glutathione beads, 16-mer random dsDNA library, 0.1% formaldehyde crosslink after washing; high values mean tight binding
One assay concerns the target T1, FEV (Homo sapiens, UniProt Q99581 1-238).
T1 sequence: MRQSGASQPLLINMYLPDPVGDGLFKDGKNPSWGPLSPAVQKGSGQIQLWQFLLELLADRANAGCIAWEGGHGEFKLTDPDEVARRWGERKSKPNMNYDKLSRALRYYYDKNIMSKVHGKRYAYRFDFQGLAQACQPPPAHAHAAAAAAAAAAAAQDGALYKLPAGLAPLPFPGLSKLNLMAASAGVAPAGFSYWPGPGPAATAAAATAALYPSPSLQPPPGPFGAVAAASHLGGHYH
The conditions noted are these: protein: recombinant; tags: N-terminal GST; dsDNA, one strand shown. The procedure, abridged:
(§1)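 Human transcription factors fused to GST were expressed in yeast, captured on glutathione beads, given DNA barcodes and pooled with a GST-only negative control. Pools were incubated with 200 nmole of a 16-mer random double-stranded DNA library in Tris/NaCl/DTT/glycerol buffer at room temperature for 30 min. They were then washed, crosslinked with 0.1% formaldehyde, proximity-ligated (BsaI/T4 ligase, 1 h, 37 °C), PCR-amplified and sequenced on an Illumina NextSeq500. Binding signal is each 6-mer's read frequency for a factor divided by its frequency for the GST control.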

In another assay the target is ETV5 (Homo sapiens, UniProt P41161 1-510). The following applies: protein: recombinant; tags: N-terminal GST; dsDNA, one strand shown. The procedure, abridged:
as §1

The target of another assay is HSF1 (Homo sapiens, UniProt Q00613 1-529). The conditions noted are these: protein: recombinant; tags: N-terminal GST; chain copies: 3; dsDNA, one strand shown. The procedure, abridged: as §1
HSF1, sequence (Q00613 whole entry): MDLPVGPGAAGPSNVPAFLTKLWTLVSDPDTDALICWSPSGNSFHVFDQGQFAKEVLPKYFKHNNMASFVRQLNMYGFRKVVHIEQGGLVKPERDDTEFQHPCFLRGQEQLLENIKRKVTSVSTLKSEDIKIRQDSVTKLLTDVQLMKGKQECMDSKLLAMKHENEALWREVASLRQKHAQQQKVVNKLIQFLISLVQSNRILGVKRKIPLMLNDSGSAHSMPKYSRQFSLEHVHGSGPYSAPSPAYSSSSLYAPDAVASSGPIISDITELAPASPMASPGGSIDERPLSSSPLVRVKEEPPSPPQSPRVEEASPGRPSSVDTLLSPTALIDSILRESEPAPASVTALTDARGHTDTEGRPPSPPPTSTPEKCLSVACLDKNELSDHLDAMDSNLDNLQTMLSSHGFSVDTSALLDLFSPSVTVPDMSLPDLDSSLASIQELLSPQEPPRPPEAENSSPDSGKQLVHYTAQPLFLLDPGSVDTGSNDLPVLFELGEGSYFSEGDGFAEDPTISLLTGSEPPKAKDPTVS
For another assay, the target named is T2, SPIC (Homo sapiens, UniProt Q8N5J4 1-248).
T2 sequence: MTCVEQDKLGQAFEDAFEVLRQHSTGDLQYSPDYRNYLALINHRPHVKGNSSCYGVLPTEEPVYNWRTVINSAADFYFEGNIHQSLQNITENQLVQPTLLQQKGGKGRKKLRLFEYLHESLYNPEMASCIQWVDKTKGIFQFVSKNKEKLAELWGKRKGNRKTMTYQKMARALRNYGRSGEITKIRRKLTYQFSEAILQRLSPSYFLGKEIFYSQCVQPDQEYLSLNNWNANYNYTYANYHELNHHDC
The following applies: protein: recombinant; tags: N-terminal GST; dsDNA, one strand shown. The essentials: as §1

The next assay deals with ELF4 (Homo sapiens, UniProt Q99607 1-663). The conditions noted are these: protein: recombinant; tags: N-terminal GST; dsDNA, one strand shown. The procedure, abridged: as §1
ELF4, sequence (Q99607 whole entry): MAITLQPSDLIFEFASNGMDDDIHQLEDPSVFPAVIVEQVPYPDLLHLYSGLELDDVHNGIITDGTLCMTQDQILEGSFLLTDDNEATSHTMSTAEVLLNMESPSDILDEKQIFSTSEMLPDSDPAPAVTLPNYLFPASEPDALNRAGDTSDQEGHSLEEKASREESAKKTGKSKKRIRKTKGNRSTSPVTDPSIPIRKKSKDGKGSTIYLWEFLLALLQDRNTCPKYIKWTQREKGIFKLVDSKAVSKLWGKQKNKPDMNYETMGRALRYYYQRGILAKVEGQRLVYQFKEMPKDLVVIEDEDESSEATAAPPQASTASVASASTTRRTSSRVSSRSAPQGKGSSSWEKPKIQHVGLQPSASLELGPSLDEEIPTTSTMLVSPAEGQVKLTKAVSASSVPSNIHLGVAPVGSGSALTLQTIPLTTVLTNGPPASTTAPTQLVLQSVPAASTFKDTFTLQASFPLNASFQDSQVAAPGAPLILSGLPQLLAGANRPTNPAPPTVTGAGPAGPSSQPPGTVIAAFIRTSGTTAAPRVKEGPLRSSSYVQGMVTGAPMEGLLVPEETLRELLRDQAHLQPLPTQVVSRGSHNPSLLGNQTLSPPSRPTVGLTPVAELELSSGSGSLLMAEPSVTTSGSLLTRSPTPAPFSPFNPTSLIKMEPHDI
For the next assay, the target named is T3, ELK4 (Homo sapiens, UniProt P28324-2 1-405).
T3 sequence: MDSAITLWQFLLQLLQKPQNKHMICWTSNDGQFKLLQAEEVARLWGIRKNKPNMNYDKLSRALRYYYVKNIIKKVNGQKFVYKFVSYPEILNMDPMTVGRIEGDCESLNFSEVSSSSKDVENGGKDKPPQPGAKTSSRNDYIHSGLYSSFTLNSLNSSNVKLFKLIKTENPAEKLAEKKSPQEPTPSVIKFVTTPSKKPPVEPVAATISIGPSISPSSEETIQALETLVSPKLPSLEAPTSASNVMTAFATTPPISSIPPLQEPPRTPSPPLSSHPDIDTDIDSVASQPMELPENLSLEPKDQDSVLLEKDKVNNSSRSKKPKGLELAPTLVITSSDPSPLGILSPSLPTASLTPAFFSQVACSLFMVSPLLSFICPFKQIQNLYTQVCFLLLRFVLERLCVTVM
The following applies: protein: recombinant; tags: N-terminal GST; dsDNA, one strand shown. The procedure, abridged: as §1

A further assay deals with T4, ETV2 (Homo sapiens, UniProt O00321 1-342).
T4 sequence: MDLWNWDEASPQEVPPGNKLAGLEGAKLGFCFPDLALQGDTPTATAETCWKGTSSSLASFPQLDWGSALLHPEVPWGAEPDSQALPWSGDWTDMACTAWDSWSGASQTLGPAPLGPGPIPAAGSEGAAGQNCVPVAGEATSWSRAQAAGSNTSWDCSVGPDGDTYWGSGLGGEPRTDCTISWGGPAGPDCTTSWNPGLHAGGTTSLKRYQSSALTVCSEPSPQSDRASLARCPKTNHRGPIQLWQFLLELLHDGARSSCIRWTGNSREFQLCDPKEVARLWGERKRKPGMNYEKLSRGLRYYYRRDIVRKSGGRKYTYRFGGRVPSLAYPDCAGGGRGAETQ
The following applies: protein: recombinant; tags: N-terminal GST; dsDNA, one strand shown. The procedure, abridged: as §1

In the next assay the target is T5, ELF3 (Homo sapiens, UniProt P78545 1-371).
T5 sequence: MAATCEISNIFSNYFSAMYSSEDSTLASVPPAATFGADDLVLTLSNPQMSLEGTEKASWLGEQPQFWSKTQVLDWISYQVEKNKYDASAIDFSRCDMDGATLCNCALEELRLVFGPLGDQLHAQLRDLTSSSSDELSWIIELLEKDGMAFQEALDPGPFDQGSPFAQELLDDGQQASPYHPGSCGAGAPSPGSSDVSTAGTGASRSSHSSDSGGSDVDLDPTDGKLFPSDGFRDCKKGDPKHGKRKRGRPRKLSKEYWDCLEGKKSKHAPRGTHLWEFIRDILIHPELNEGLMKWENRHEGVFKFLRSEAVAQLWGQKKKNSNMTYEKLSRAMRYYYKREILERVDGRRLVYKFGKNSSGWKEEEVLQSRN
The conditions noted are these: protein: recombinant; tags: N-terminal GST; dsDNA, one strand shown. The procedure, abridged: as §1

For a further assay, the target named is CRX (Homo sapiens, UniProt O43186 1-299). The following applies: protein: recombinant; tags: N-terminal GST; dsDNA, one strand shown. The essentials:
as §1

In another assay the target is ETV1 (Homo sapiens, UniProt P50549 1-477). The conditions noted are these: protein: recombinant; tags: N-terminal GST; dsDNA, one strand shown. The procedure, abridged: as §1
ETV1, sequence (P50549 whole entry): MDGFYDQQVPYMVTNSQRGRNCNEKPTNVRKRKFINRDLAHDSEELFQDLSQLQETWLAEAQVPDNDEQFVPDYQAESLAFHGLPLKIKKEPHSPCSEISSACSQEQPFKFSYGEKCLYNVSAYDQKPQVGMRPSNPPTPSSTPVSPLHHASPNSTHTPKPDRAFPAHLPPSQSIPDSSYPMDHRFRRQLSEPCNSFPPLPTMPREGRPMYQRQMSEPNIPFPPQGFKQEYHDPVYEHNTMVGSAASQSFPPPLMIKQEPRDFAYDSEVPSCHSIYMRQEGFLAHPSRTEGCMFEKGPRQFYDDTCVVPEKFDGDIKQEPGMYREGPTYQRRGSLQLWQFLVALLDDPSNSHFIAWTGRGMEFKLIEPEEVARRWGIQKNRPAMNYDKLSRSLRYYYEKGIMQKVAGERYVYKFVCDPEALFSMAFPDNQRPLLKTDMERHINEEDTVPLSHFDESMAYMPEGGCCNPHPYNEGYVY
For another assay, the target named is T6, ERF (Homo sapiens, UniProt P50548 1-548).
T6 sequence: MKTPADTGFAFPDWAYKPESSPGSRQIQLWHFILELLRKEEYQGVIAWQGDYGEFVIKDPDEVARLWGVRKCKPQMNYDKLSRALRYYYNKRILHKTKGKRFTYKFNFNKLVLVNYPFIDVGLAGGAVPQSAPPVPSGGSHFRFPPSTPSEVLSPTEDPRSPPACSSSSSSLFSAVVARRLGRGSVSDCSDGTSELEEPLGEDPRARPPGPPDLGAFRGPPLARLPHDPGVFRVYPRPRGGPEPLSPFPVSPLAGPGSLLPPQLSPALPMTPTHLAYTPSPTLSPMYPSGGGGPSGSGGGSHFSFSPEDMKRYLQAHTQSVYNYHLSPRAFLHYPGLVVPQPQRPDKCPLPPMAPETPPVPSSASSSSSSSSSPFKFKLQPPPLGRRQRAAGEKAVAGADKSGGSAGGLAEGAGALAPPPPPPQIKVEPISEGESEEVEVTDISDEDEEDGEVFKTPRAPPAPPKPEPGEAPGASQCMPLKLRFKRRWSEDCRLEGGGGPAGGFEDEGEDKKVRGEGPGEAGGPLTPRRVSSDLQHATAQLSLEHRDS
The following applies: protein: recombinant; tags: N-terminal GST; dsDNA, one strand shown. The procedure, abridged: as §1

The next assay concerns the target T7, ETV3L (Homo sapiens, UniProt Q6ZN32 1-361).
T7 sequence: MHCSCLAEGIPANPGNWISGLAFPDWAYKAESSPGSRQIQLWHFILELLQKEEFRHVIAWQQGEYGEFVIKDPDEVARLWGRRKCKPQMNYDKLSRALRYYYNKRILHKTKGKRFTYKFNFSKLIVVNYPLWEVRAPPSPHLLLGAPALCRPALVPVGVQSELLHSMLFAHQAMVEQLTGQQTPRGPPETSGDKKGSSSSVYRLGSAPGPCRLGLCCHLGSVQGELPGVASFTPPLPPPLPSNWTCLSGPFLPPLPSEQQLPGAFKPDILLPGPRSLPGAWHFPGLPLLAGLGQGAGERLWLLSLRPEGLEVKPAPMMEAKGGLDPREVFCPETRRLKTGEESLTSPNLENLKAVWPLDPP
The conditions noted are these: protein: recombinant; tags: N-terminal GST; dsDNA, one strand shown. The essentials: as §1

The target in the next assay is T8, ETS2 (Homo sapiens, UniProt P15036 1-469).
T8 sequence: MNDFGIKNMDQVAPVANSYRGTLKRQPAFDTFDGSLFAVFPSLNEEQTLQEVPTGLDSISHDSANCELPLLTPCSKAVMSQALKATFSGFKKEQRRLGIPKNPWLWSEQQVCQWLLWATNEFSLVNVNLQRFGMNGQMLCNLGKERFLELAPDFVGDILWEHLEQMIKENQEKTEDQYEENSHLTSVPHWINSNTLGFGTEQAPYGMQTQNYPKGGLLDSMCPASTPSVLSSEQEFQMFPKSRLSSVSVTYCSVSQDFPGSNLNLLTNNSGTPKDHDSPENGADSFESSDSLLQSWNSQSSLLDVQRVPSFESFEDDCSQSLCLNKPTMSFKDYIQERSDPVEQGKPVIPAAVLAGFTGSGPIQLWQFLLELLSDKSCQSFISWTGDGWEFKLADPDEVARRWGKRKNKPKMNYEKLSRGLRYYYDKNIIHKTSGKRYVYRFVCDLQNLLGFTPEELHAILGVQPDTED
The following applies: protein: recombinant; tags: N-terminal GST; dsDNA, one strand shown. The essentials:
as §1

A further assay addresses T9, SPDEF (Homo sapiens, UniProt O95238 1-335).
T9 sequence: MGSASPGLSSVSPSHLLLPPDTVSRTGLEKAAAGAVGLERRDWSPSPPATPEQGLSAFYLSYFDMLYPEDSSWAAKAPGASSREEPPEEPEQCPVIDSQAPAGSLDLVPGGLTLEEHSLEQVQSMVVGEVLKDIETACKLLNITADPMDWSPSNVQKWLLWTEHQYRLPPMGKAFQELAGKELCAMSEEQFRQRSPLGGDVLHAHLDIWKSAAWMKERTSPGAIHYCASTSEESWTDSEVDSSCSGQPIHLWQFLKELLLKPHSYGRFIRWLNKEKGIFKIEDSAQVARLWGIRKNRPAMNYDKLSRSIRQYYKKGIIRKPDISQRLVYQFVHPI
The following applies: protein: recombinant; tags: N-terminal GST; dsDNA, one strand shown. The essentials:
as §1

The target of the next assay is T10, ETV7 (Homo sapiens, UniProt Q9Y603 1-341).
T10 sequence: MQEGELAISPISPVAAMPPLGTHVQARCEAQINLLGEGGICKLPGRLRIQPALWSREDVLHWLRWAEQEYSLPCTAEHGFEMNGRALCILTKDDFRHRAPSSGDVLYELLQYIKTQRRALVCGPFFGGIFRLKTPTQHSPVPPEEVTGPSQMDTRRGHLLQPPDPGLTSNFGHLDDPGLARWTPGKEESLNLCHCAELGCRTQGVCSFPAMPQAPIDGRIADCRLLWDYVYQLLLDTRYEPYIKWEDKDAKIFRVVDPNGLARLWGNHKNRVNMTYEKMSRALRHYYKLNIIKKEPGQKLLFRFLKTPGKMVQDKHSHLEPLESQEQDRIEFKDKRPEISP
The conditions noted are these: protein: recombinant; tags: N-terminal GST; dsDNA, one strand shown. The essentials: as §1

The target in a further assay is T11, ELF5 (Homo sapiens, UniProt Q9UKW6-2 1-255).
T11 sequence: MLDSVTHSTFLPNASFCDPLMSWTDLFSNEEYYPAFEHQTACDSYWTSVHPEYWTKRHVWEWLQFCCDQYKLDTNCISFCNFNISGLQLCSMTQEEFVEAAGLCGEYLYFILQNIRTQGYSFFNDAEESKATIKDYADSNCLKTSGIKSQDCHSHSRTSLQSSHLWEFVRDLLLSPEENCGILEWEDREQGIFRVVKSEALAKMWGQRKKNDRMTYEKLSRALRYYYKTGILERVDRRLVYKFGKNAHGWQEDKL
The following applies: protein: recombinant; tags: N-terminal GST; dsDNA, one strand shown. The procedure, abridged: as §1

The next assay concerns the target T12, ETV3 (Homo sapiens, UniProt P41162-2 1-143).
T12 sequence: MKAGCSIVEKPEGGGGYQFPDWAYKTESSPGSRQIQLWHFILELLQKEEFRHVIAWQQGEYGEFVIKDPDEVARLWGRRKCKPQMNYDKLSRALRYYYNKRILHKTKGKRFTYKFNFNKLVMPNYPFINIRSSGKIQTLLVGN
The following applies: protein: recombinant; tags: N-terminal GST; dsDNA, one strand shown. The essentials: as §1

Another assay concerns the target ETV6 (Homo sapiens, UniProt P41212 1-452). The following applies: protein: recombinant; tags: N-terminal GST; dsDNA, one strand shown. The essentials:
as §1

Experimental findings from paper PMC7862700, “An all-to-all approach to the identification of sequence-specific readers for epigenetic DNA modifications on cytosine” are described below.

ETV5, sequence (P41161 whole entry): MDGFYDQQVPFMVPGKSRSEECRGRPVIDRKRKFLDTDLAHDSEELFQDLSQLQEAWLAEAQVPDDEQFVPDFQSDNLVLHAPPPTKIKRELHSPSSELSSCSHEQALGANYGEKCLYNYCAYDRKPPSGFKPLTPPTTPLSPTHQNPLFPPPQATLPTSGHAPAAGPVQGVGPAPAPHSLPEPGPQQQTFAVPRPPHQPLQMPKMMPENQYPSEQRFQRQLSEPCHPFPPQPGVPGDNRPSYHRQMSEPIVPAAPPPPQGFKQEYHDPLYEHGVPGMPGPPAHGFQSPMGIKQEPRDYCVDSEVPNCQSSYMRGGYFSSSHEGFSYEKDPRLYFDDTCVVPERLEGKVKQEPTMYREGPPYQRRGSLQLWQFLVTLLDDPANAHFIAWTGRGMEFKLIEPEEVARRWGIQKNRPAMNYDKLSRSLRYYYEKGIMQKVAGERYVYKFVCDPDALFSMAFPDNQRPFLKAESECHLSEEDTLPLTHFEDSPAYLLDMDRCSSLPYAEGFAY
ETV6, sequence (P41212 whole entry): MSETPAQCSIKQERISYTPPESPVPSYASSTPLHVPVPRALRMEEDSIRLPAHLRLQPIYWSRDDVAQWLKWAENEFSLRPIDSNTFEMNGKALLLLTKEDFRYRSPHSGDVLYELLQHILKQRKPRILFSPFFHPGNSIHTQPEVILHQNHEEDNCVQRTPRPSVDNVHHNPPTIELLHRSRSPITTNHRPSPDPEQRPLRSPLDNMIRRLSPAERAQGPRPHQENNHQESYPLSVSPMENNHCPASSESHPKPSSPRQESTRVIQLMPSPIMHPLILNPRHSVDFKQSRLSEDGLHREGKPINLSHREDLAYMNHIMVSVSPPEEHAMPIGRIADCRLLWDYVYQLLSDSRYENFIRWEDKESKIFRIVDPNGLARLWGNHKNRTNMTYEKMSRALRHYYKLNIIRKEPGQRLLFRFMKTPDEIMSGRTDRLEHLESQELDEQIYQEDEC
CRX, sequence (O43186 whole entry): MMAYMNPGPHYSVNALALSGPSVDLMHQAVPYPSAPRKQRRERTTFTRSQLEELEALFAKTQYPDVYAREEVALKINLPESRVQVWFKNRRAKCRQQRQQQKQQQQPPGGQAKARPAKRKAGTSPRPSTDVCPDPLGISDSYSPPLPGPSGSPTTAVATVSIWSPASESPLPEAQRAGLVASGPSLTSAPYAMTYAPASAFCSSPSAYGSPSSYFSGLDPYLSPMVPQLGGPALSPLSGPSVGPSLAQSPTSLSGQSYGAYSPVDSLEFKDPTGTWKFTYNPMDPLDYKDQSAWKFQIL

In the case of CTCGAG, the binding signal with FEV is 1.2 fold enrichment (6-mer frequency, TF over GST control); in the assay with ETV5, 1.26 fold enrichment (6-mer frequency, TF over GST control); with HSF1, 2 fold enrichment (6-mer frequency, TF over GST control); with SPIC, 1.44 fold enrichment (6-mer frequency, TF over GST control); in the assay with ELF4 it was 1.34 fold enrichment (6-mer frequency, TF over GST control); with ELK4 it was 1.31 fold enrichment (6-mer frequency, TF over GST control). Besides, the binding signal with ETV2 is 1.64 fold enrichment (6-mer frequency, TF over GST control); with ELF3, 1.3 fold enrichment (6-mer frequency, TF over GST control); with CRX, 1.26 fold enrichment (6-mer frequency, TF over GST control); with ETV1, 1.2 fold enrichment (6-mer frequency, TF over GST control); with ERF, 1.29 fold enrichment (6-mer frequency, TF over GST control); in the assay with ETV3L, 1.25 fold enrichment (6-mer frequency, TF over GST control). Moreover, the binding signal with ETS2 was 1.17 fold enrichment (6-mer frequency, TF over GST control); with SPDEF, 1.16 fold enrichment (6-mer frequency, TF over GST control); with ETV7, 1.36 fold enrichment (6-mer frequency, TF over GST control); in the assay with ELF5, 1.16 fold enrichment (6-mer frequency, TF over GST control); with ETV3, 1.16 fold enrichment (6-mer frequency, TF over GST control); with ETV6 it was 1.32 fold enrichment (6-mer frequency, TF over GST control).
